Compound activity: PubChem BioAssay, National Center for Advancing Translational Sciences (NCATS)
An excerpt weighted towards active compounds, which were near 7.1% of everything screened.
ELG1 genotox = genotoxicity induction in ELG1-luciferase HEK293T cells. HEK293T ELG1-luciferase reporter, luminescence, 16 h. Potency, µM (highest dose often 46 µM), without a hit: top-dose activity change, positive = activation, most hits filed as activators. 1.3% of 330,000 active. AID 504466; note: % of control where 0% means no effect; nearly all actives have a fitted effect of over 60% in size
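HEK293T cells expressing luciferase-tagged ELG1 were treated with compound or DMSO for 16 hr at 37°C. Luciferase activity was then read after 30 min with ONE-Glo at room temperature; rising signal flags genetic stress.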
SW480 rerep = induces DNA re-replication in SW480 colon adenocarcinoma cells; AID 624297; 1.8% of 340,000 active; Potency, µM (doses to about 46.1 µM), inactives show at the highest dose re-replication activation, usual class: activators; SW480 DNA re-replication, Hoechst DNA content imaging, 48 h; note: % of control where 0% means no effect; nearly all actives have a fitted effect of over 55% in size
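Treated cells incubate 48 hr (37 C, 5% CO2), are stained 40 min with Hoechst, and nuclear fluorescence is enumerated; a rise in nuclei with high DNA signal marks re-replication.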
MCF10A rerep = inducers of DNA re-replication in MCF 10A breast cells | MCF 10A DNA re-replication, Hoechst nuclear intensity, 48 h | 2.9% of 350,000 active | Potency, µM (top dose mostly 46.1 µM), without a hit: at the highest dose activity, positive = re-replication, actives largely listed as activators; note: % of control where 0% means no effect; nearly all actives have a fitted effect of over 50% in size
AT treatment = potential ataxia-telangiectasia treatment; 0.19% of 320,000 active; Potency, µM (top dose mostly 57.5 µM), inactives show at the top dose activation, hits mostly activators; F2112 A-T fibroblasts, KAP-1 phosphorylation AlphaLISA; neocarzinostatin DNA damage 30 min before lysis; note: % of control where 0% means no effect; nearly all actives have a fitted effect of over 45% in size
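ATM-like activity read as KAP-1 phosphorylation via AlphaLISA donor/acceptor antibody pairs after lysis and 6 hr at 25C. Cells were ATM-null patient fibroblasts (F2112, hTERT), dosed 60 min, then exposed to the DSB inducer NCS for 30 min.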
ELG1 repair inh = ELG1-dependent DNA repair inhibition; HEK293T ELG1-luciferase reporter, luminescence, 16 h; DNA damage induced by 5-fluorouridine; Potency, µM (titrated, usually from 46.1 µM), inactives show at the highest dose activity change, negative = inhibition, hits mostly inhibitors; 2.3% of 330,000 active; AID 504467; note: % is set by controls: 0 for no effect and ±100 for the full control effect; nearly all actives have a fitted effect of over 55% in size
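Reporter activity after DNA damage by 5-fluorouridine is monitored. Compound-treated cells incubate 16 hr at 37 °C, then ONE-Glo is added for 30 min before luminescence reading.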
p53 reactivator = mutant p53 re-activation in reporter cells; H1299 p53-A138V BP100-luciferase reporter, luminescence, 24 h; Potency, µM (top dose mostly 92.2 µM), inactives show at the top dose activity change, positive = activation, hits mostly activators; 0.063% of 320,000 active; note: % of control where 0% means no effect; nearly all actives have a fitted effect of over 45% in size
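p53-null H1299 cells stably carrying temperature-sensitive p53-A138V and a BP100-luciferase reporter were pinned with compounds (4-point, 1:5 series) and held 24 hrs at 37 deg C. Luminescence was read 10 min after detection reagent.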
ELG1 FLuc counter = luciferase inhibition in cell-free luciferin readout for ELG1 hits; 3% of 350 active; shares compounds with ELG1 repair inh; cell-free firefly luciferase luminescence counter-screen, ViewLux; Potency, µM (series often up to 46.1 µM), for the others: at the top dose activity change, negative = inhibition, hits mostly inhibitors; note: % is set by controls: 0 for no effect and ±100 for the full control effect
ELG1 Luc conf = inhibits ELG1-dependent DNA repair in HEK293T cells, confirmed; 68% of 670 active; HEK293T ELG1-luciferase levels, luminescence; cells co-treated with 5-fluorouridine; shares compounds with ELG1 repair inh; Potency, µM (titrated, usually from 46.1 µM), for the others: at the top dose activity change, negative = inhibition, hits mostly inhibitors; AID 624248; note: % is set by controls: 0 for no effect and ±100 for the full control effect; nearly all actives have a fitted effect of over 55% in size
Target sequence (Q96QE3 whole entry, looked up): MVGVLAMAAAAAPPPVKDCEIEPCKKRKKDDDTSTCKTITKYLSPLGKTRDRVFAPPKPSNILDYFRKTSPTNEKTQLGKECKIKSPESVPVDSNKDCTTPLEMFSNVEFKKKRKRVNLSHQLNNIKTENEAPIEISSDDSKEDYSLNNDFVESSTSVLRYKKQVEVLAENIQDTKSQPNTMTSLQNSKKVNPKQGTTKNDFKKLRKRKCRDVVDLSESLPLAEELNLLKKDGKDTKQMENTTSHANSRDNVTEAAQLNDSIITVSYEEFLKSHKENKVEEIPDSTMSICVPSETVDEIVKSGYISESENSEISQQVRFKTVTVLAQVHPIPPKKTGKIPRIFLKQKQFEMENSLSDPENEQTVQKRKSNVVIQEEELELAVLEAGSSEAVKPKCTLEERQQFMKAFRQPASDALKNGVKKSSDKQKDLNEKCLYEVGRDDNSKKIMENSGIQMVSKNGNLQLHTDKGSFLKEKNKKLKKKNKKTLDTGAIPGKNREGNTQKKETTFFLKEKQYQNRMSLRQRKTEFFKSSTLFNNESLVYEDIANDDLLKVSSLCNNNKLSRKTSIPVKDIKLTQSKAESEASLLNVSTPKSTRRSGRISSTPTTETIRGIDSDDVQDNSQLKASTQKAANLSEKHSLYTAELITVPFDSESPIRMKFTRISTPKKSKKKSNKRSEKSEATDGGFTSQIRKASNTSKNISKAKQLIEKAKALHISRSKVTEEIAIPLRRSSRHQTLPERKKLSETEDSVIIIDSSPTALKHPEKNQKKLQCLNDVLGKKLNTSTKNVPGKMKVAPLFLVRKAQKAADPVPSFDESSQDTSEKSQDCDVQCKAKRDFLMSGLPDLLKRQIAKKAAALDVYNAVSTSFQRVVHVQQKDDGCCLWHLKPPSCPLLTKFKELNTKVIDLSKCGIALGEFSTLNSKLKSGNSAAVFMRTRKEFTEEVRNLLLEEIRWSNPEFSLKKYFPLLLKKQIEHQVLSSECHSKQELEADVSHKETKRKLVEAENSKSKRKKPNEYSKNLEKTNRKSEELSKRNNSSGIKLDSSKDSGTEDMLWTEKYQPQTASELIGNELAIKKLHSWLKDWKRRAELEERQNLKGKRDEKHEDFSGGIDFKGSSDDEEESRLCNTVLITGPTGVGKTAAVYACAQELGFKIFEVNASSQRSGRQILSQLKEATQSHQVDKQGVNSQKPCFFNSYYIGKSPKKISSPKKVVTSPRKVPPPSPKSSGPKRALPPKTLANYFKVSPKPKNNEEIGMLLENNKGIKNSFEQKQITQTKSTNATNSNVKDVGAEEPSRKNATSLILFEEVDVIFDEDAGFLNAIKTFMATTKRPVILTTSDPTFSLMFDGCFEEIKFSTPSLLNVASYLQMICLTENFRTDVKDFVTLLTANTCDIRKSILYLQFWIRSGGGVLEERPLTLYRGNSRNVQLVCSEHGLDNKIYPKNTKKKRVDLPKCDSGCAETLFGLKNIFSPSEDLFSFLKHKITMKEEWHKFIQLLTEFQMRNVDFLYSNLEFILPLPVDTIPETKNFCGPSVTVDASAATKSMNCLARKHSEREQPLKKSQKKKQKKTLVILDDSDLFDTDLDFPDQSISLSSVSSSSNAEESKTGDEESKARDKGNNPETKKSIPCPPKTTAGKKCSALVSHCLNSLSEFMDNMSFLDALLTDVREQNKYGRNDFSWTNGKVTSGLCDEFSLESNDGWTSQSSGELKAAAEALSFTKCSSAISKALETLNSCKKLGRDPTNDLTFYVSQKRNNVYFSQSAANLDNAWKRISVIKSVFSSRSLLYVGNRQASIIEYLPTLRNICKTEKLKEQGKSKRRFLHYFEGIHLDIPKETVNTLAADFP
ELG1-Luc MMS = inhibits ELG1-dependent repair under MMS stimulation in HEK293T cells; 53% of 670 active; HEK293T luciferase-tagged ELG1 level, MMS stimulated; Potency, µM (titrated, usually from 46.1 µM), without a hit: at the highest dose activity change, negative = inhibition, usual class: inhibitors; shares compounds with ELG1 repair inh; note: % is set by controls: 0 for no effect and ±100 for the full control effect; nearly all actives have a fitted effect of over 60% in size
ELG1 5-FU = confirmation of ELG1 repair inhibitors: viability with 5FU | 670 tested, under 10 active | Potency, µM (top dose mostly 46.1 µM), for inactives: at the highest dose activity change, negative = viability loss, most hits filed as cytotoxic | cell viability with 5-FU, ELG1-dependent repair | shares compounds with ELG1 repair inh;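 note: ELG1-luc HEK293T cells cotreated with 5-fluorouridine at 10 µM final; viability measured 16 h after compound addition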
ELG1 MMS cell = confirmation of ELG1 repair inhibitors: viability with MMS. shares compounds with ELG1 repair inh. Cell viability with MMS, ELG1-dependent DNA repair. Potency, µM (top dose mostly 46.1 µM), inactives show top-dose activity change, negative = viability loss, usual class: cytotoxic. 33% of 670 active;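 note: ELG1-luc HEK293T cells co-treated with 10 µM MMS; viability read 16 h after compound addition; % is set by controls: 0 for no effect and ±100 for the full control effect; nearly all actives have a fitted effect of over 60% in size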
Cell viab unstim = counter-screen for ELG1 repair inhibitors: unstimulated cell viability. shares compounds with ELG1 repair inh. cell viability counter-screen, unstimulated, luminescence. Potency, µM (highest dose often 45.9 µM), inactives show at the highest dose activity change, negative = loss of viability, most hits filed as cytotoxic. 8% of 900 active. AID 624252;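 note: compound exposure lasted 16 hours before reading; % is set by controls: 0 for no effect and ±100 for the full control effect; nearly all actives have a fitted effect of over 55% in size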
FLuc biochem = counter-screen for ELG1 repair inhibitors: firefly luciferase inhibition; Potency, µM (series often up to 57.5 µM), for inactives: at the highest dose activity, negative = inhibition, actives largely listed as inhibitors; purified firefly luciferase, luminescence counter-screen; shares compounds with ELG1 repair inh; 10% of 350 active; note: % is set by controls: 0 for no effect and ±100 for the full control effect
Numbers without * were called inactive; u = inconclusive; x = not tested or not shown. Calls come from the whole dose curve; as a rule, active = well fitted curve in the direction sought with a large enough effect; inconclusive = small, poorly fitted or top-dose-only effect, or another doubt; inactive = no such curve, though single readings can be large; an effect the other way counts as inactive or inconclusive. Potency is the fitted concentration of half-maximal effect.

SMILES	ELG1 genotox	SW480 rerep	MCF10A rerep	AT treatment	ELG1 repair inh	p53 reactivator	ELG1 Luc conf	ELG1-Luc MMS	ELG1 5-FU	ELG1 MMS cell	Cell viab unstim	others
CC1(C)Cc2c(c(N3CCOCC3)nc3sc(C(=O)N4CCCCC4)c(N)c23)CO1	3.5%	-7.2%	6.5%	25.7%	0.206µM*	-8.0%	0.445µM*	0.9%	u	-3.7%	-1.8%	ELG1 FLuc counter=20.1%;FLuc biochem=-12.2%
Cc1nn(CC(C)C)c(Cl)c1C(=O)N(c1ccc(Cl)cc1F)S(C)(=O)=O	-5.8%	11.3%	20.6µM*	-5.9%	-10.1%	-8.2%	x	x	x	x	x
COc1ccc(/C=C/c2cnc3ccccc3n2)cc1OC	x	x	x	x	x	x	x	x	x	x	-3.8%	ELG1 FLuc counter=-7.7%;FLuc biochem=0.206µM*
CC(Oc1ccccc1)C(=O)Nc1nnc(S(=O)(=O)Nc2ccccc2)s1 (stereo not given)	1.4%	-16.8%	-12.0%	2.6%	4.2%	x	x	x	x	x	x
O=C1NC[C@H](c2ccccc2)OC(=O)[C@@H](Cc2ccc(F)cc2)C/C=C\C[C@H]1CC(=O)N(CCO)Cc1ccccc1	-5.8%	u	573.0%	-7.2%	2.59µM*	-3.8%	7.91µM*	12.5µM*	u	u	u
Oc1cc2cc(-c3csc(-c4ccc(F)cc4)n3)cc3c2n1CCC3	x	x	x	x	x	x	x	x	x	x	1.3%
Cc1ccc(Nc2nc(-c3ccncc3)nc3ccccc23)cc1	6.0%	55.3%	9.2µM*	2.8%	2.59µM*	-0.6%	3.97µM*	18.4%	-1.8%	-14.4%	-18.3%	ELG1 FLuc counter=42.4%;FLuc biochem=-10.5%
CC(C)(C)OC(=O)NCc1ccc(NC(=O)c2nc[nH]c2C(=O)NCCNC(=O)c2[nH]cnc2C(=O)Nc2ccc(CNC(=O)OC(C)(C)C)cc2)cc1	-2.3%	u	23.1µM*	12.4%	1.3µM*	2.1%	1.12µM*	3.53µM*	8.1%	u	u
CCC(=O)Nc1ccc(C(=O)COC(=O)c2sc(C)nc2C)cc1	-1.0%	208.3%	-12.1%	-0.1%	9.1%	10.5%	x	x	x	x	x
